Only some compounds are listed: those with a hit (about 2.1% of all), similar ones and a draw of the others.
bovine MsrA act = bovine methionine sulfoxide reductase A activation; purified bovine MsrA, absorbance read-out; activation, % at 10.6 µM; 360,000 tested, 0.3% active; AID 602163; in the data active = activation above about 7.5%;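 also: 0% = vehicle and 100% = reference activator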
MsrA inhibitor = bovine MsrA inhibition; 360,000 tested, 0.75% active; inhibition, % at 15.5 µM; purified bovine MsrA, absorbance read-out; in the data active = inhibition above about 4.5%;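 also: 0% = vehicle wells with enzyme and 100% = reference inhibitor wells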
ABCB6 inh 2 = inhibitors of human ABC transporter ABCB6. K562-ABCB6 porphyrin accumulation, flow cytometry, 1 h; active compounds read low. Q9NP58. 360,000 tested, 0.19% active. fluorescence ratio to DMSO, % at 10 µM. AID 602162;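 active = fluorescence ratio to DMSO below 75%, the collection mean minus 3 SD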;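 also: signal is porphyrin accumulated inside mitochondria; 100% equals median channel fluorescence of DMSO control wells; lower ratio means ABCB6 inhibition with less porphyrin fluorescence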
Target sequence (Q9NP58 whole entry, looked up): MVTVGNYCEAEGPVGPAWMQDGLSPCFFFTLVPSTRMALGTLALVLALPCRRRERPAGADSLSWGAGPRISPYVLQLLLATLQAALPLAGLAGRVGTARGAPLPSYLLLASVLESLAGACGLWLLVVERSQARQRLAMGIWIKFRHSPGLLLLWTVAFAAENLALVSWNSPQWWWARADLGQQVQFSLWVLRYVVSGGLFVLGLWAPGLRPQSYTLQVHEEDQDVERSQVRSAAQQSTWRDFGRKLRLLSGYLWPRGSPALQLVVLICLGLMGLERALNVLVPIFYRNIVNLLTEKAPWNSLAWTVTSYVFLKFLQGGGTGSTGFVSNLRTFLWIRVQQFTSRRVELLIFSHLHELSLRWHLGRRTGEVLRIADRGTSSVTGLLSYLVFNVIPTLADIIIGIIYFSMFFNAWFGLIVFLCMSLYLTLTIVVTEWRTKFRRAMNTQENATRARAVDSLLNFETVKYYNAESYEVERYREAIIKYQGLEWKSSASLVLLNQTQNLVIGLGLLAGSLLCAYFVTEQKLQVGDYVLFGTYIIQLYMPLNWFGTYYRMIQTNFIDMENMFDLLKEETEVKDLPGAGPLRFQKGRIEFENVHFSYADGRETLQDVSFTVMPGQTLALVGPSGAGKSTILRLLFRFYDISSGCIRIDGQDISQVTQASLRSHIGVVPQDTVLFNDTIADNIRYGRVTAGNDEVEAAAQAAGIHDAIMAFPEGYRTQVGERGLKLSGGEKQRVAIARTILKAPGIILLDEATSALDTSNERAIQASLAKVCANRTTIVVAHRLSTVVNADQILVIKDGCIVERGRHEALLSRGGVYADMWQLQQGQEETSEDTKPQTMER
SMARCA2 activ = increases SMARCA2 function in MMTV reporter cells; MG213 cells, MMTV-luciferase reporter, dexamethasone, overnight; activation, % at 9.1 µM; 370,000 tested, 1% active; AID 652017; in the data active = activation above about 7.8%;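 also: 0% = vehicle wells and 100% = reference activator wells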
SMARCA2 act conf = confirmation of SMARCA2 (BRM) function activators; 3,500 tested, 30% active; activation, % at 9.1 µM; MG213 cells, MMTV-luciferase with dexamethasone, luminescence, overnight; MG213 cells expressing E1A, Rb sequestered; DMSO wells 0%, reference activator 100%; shares compounds with SMARCA2 activ; AID 652260;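 active = activation above its plate's cutoff, the mean activation of tested wells plus 3 SD, cut at about 7.9% in these data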
VP16 Luc act = activates GAL4-VP16 luciferase, flagging SMARCA2 activator hits | shares compounds with SMARCA2 activ | HEK293 GAL4-VP16 pG5luc reporter, luciferase luminescence; scaled: DMSO wells 0%, SAHA wells 100% | activation, % at 9.1 µM | 3,500 tested, 41% active;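 active = activation above the solvent-only control well mean plus 3 SD, averaged across control plates, cut at about 5.2% in these data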
An asterisk follows results filed as active; nt = no result given.

SMILES | bovine MsrA act | MsrA inhibitor | ABCB6 inh 2 | SMARCA2 activ | SMARCA2 act conf | VP16 Luc act
COc1ccc(OCC(=O)OC(C)CN2CCOCC2)cc1 (stereo not drawn) | -4.3 | 0.9 | 92.0 | 8.8* | -0.4 | 0.4
O=C(CSCc1ccccc1Cl)Nc1ccc2c(c1)OCCO2 | 6.0 | -0.6 | 100.0 | 7.3 | nt | nt
C[C@@H]1CCCCO[C@H](CN(C)S(=O)(=O)c2cn(C)cn2)[C@@H](C)CN([C@H](C)CO)C(=O)c2cc(NC(=O)CCCN(C)C)ccc2O1 | nt | 0.8 | nt | -1.6 | nt | nt
Cc1nnc(N/N=C/c2c(Cl)cccc2Cl)n1N | 5.7 | -0.2 | 152.0 | 4.8 | nt | nt
Cc1cc(C(=O)NCC(=O)OCC(=O)N2CCCCCC2)ccc1[N+](=O)[O-] | -1.1 | -1.1 | 95.0 | 0.6 | nt | nt
Cc1ccc(NC(=O)CSc2cccc[n+]2[O-])c([N+](=O)[O-])c1 | -2.4 | 1.1 | 98.0 | 8.4* | 0.3 | 0.6
CCN1CCN(C2=C(NS(=O)(=O)c3ccccc3)C(=O)c3ccccc3C2=O)CC1 | 6.5 | -0.1 | 102.0 | -0.3 | nt | nt
C=CCn1c(O)c(N=NC(=S)Nc2cccc(OC)c2)c2ccccc21 | -4.4 | 1.4 | 95.0 | 10.4* | -1.2 | 3.4
O=C(CSc1cccc[n+]1[O-])Nc1cc([N+](=O)[O-])ccc1Cl | 3.9 | 0.5 | 92.0 | 0.9 | nt | nt
CS(=O)(=O)Nc1ccc(C2=NN(C(=O)c3cccc(F)c3)C(c3cccs3)C2)cc1 (stereo not drawn) | -4.0 | 2.6 | 97.0 | -4.8 | nt | nt
COc1ccc(C2CC(c3ccc(OC)c(OC)c3)=NN2C(=O)c2ccccc2)cc1 (stereo not drawn) | -4.4 | -0.3 | 95.0 | 13.3* | 12.5* | 3.1
Clc1cccc(-c2cc3nc4c(c(N5CCN(c6cnccn6)CC5)n3n2)CCCC4)c1 | -4.2 | 0.8 | 93.0 | 1.9 | nt | nt
COc1cccc2c1C(=O)C=C(C)C2=O | 4.0 | 0.3 | 103.0 | -2.3 | nt | nt
COc1ccc(-c2csc(N(C)C(=O)c3ccco3)n2)cc1 | -0.4 | 0.8 | 91.0 | 8.0* | 6.4 | 7.9*
CC(=O)OC12CCCN(C1)/C(=C/c1cccc(N(C)C)c1)C2 (stereo not drawn) | nt | nt | nt | -2.8 | nt | nt
Cc1nnc(C)n1N=Cc1ccc(O)cc1O | nt | nt | nt | -4.0 | nt | nt
O=c1c2c(nc3cc(-c4ccc(F)cc4)[nH]n13)CCC2 | -10.1 | 0.3 | 96.0 | 12.2* | 13.4* | 12.0*
Cc1cc(C(=O)Nc2cccc3ccccc23)c(C)o1 | 4.1 | -0.6 | 91.0 | 1.1 | nt | nt
COC(=O)C1CN(Cc2cn(Cc3ccc(OC)cc3)nn2)CCS(=O)(=O)N1Cc1ccc(C)cc1 (stereo not drawn) | nt | nt | nt | -1.0 | nt | nt
Nc1nc2cc(S(=O)(=O)NC3=NCCCCC3)ccc2s1 | -3.0 | 1.3 | 104.0 | 9.8* | -2.4 | 0.0
CCOc1ccc(CNC(=O)C2CCN(c3nnc(C)c4c(C)n(-c5ccc(C)cc5)nc34)CC2)cc1 | -3.1 | 1.9 | 107.0 | -1.9 | nt | nt
Fc1ccc(OCc2nc(-c3cccs3)no2)cc1 | -5.0 | -1.0 | 97.0 | 3.8 | nt | nt
CN(/N=C/c1cccnc1)c1cnc2ccccc2n1 | -5.4 | 3.4 | 93.0 | 9.0* | 19.4* | 11.4*
O=C1CCC(C(=O)N2CCCCCCC2)CN1Cc1cccc(C(F)(F)F)c1 (stereo not drawn) | -1.9 | 1.6 | 102.0 | -1.4 | nt | nt
Cc1ccc2nc(-c3ccc(SCC(=O)Nc4ccc5c(c4)OCCO5)nc3)[nH]c2c1 | -0.3 | 2.1 | 100.0 | 9.8* | 3.0 | 19.4*
SMILES | bovine MsrA act | MsrA inhibitor | ABCB6 inh 2 | SMARCA2 activ | SMARCA2 act conf | VP16 Luc act
Cn1c(N)c(C(=O)COC(=O)C2Cc3ccccc3CN2S(C)(=O)=O)c(=O)n(C)c1=O (stereo not drawn) | -0.1 | -1.5 | 96.0 | 8.4* | -4.5 | 1.0
COc1ccc(NC2c3ccccc3C(=O)N2c2ccccn2)cc1Cl (stereo not drawn) | -5.7 | 0.5 | 95.0 | 8.2* | 1.6 | 0.6
CCOC(=O)c1[nH]c2cc(OC)c(OC)cc2c1NC(=O)c1nonc1C | 1.4 | 2.0 | 103.0 | 9.9* | -1.9 | -1.8
Cc1cc(-n2cnnn2)ccc1C(C)C | -8.7 | 0.8 | 89.0 | 8.5* | 3.4 | 1.6
CCN1CCCC1CNC(=O)C(=O)Nc1ccccc1 (stereo not drawn) | -2.2 | -0.1 | 103.0 | 10.7* | 2.2 | 6.1*
Clc1ccc2c(NCCNC3CCCCC3)ccnc2c1 | -5.4 | 1.0 | 104.0 | 12.1* | -10.2 | 1.2
COc1cc(/C=C/C(=O)OCC(=O)Nc2ccc(Cl)cn2)ccc1O | -2.8 | 1.2 | 98.0 | 10.2* | 3.9 | 1.3
O=C1c2ccccc2C(=O)c2cc(N3CCCCC3)ccc21 | 4.0 | -0.2 | 881.0 | 4.6 | nt | nt
CCCCN1C(=O)N2Cc3ccccc3C2CS1(=O)=O (stereo not drawn) | nt | nt | nt | 6.8 | nt | nt
COc1ccc(CNC(=O)C(C)Sc2nc3ccccc3c(=O)n2CCCN2CCOCC2)cc1 (stereo not drawn) | -2.1 | 0.4 | 95.0 | 11.0* | -2.0 | -0.6
O=C(C1CCN(S(=O)(=O)N2CCOCC2)CC1)N1CCOCC1 | -2.6 | -0.3 | 104.0 | -2.3 | nt | nt
Cc1ccc(Cc2cnc(NC(=O)C3CCCO3)s2)cc1 (stereo not drawn) | -2.9 | -1.1 | 97.0 | 8.8* | 10.5* | 7.9*
COc1ccc(COc2ccsc2C(=O)Nc2ccc(Cl)c(Cl)c2)cc1 | 1.5 | -0.2 | 103.0 | 10.7* | -2.7 | -1.0
NC(=O)c1ncn([C@@H]2O[C@H](CNCc3cccn3-c3ccncc3)[C@@H](O)[C@H]2O)n1 | -10.1 | 0.4 | 97.0 | 8.4* | -0.3 | -1.4
CC(C)COc1ccc(CNC(=S)N/N=C/c2ccc([N+](=O)[O-])cc2)cc1 | 0.9 | 1.1 | 101.0 | 0.3 | nt | nt
CCC(C(=O)NCc1ccccc1)n1c(CSCCOc2ccccc2)nc2ccccc21 (stereo not drawn) | nt | -0.4 | nt | -8.7 | nt | nt
COC(=O)c1cccc(Oc2cccc(C(F)(F)F)c2)n1 | -7.5 | -0.5 | 103.0 | 11.0* | 1.7 | 2.2
COc1ccccc1/C=C/C=N/NC(=O)CCn1nnc2ccccc21 | -4.4 | 3.3 | 96.0 | 2.4 | nt | nt
O=C(O)c1ccc2nc(-c3ccccc3)c(-c3ccccc3)nc2c1 | -3.4 | 1.0 | 107.0 | 10.2* | 4.0 | 1.6
COc1ccc(-c2c(Cc3ccccc3)nc(NC(=O)c3ccccc3F)n2C)cc1 | nt | nt | nt | -0.4 | nt | nt
CCCOc1ccc(-c2cnc(N)s2)cc1 | -1.7 | -0.3 | 101.0 | 12.7* | 7.2 | 10.5*
COc1ccc(N=c2oc3ccc(OC)cc3cc2-c2nc3ccccc3[nH]2)cc1 | -2.0 | 1.1 | 94.0 | 13.9* | 2.8 | 9.9*
Cc1cccnc1NC(=O)c1sc2ccccc2c1Cl | -6.9 | 0.1 | 100.0 | 8.5* | 17.6* | 7.8*
Cc1ccc(Nc2ncc3c(n2)CC(C)CC3=O)c(C)c1 (stereo not drawn) | -4.0 | 0.8 | 97.0 | 8.2* | 8.3* | 3.7
O=C(/C=C/Nc1ccc(F)cc1)c1cccs1 | -5.0 | 0.9 | 103.0 | 8.8* | 11.2* | 13.7*
Cc1ccc2c(c1)C1CS(=O)(=O)N(CCc3ccccc3)C(=O)N1C2 (stereo not drawn) | nt | nt | nt | 0.6 | nt | nt
COc1ccc(C(=O)CCC(=O)NCCc2c[nH]c3ccccc23)cc1OC | 5.3 | -0.9 | 100.0 | -2.5 | nt | nt
O=S1(=O)c2ccc(N3CCCC3)cc2Oc2ccccc2CN1Cc1cn(Cc2cccc(C(F)(F)F)c2)nn1 | nt | nt | nt | -2.4 | nt | nt
COc1ccc(Nc2cc(Nc3ccccc3)ncn2)cc1 | -2.6 | 0.9 | 100.0 | 14.0* | 5.6 | 11.3*

Screening data deposited in PubChem by several laboratories.
